These results are taken from PubChem BioAssay.

Active and inactive are the calls of the source.

The target in one assay is Albumin (Bos taurus) (UniProt P02769). Description: compounds binding labelled BSA control protein – biochemical, small-molecule microarray, Alexa647 label, 635/667 nm fluorescence, artefact control for SMM control protein annotation, profiling panel (AID 1118).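 Note: score merges 667 nm emission intensity and signal-to-noise per printed compound spot.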 The note with it: BSA-A647 binding, fluorescence 635 nm, higher = more signal.
The nature of assay [1]: probe aXIP binding to arrayed compounds – biochemical, NeuroSMM set, 635/667 nm fluorescence, primary screen (AID 1119).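 Note: probe is the protein aXip251-270 applied at 1 µg/mL to compound-printed slides; binding of probe to printed compounds measured as 667 nm fluorescence plus signal to noise.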 The note with it: small-molecule microarray, higher = more signal, called active from +8 up or from −8 down.
Assay [2] is described as follows: probe aNOTCH3 binding on compound microarray – biochemical, small-molecule microarray, 635/667 nm fluorescence, primary screen (AID 1120).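 Note: probe is a biotin-tagged antibody raised against NOTCH3 rather than NOTCH3 protein; score merges spot fluorescence near 667 nm with spot signal to noise.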 To be noted: higher = more signal.
Assay [3] in a line: probe aNOTCH2 binding on compound microarray – biochemical, small-molecule microarray, 635/667 nm fluorescence, primary screen (AID 1121).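 Note: score merges feature fluorescence read at 667 nm with its signal to noise.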 To be noted: higher = more signal.
Assay [4] deals with Carbonic anhydrase 2 (Homo sapiens) (UniProt P00918). Description: compounds binding carbonic anhydrase 2 – biochemical, small-molecule microarray, Alexa647-labelled CAII, profiling panel (AID 1122). The note with it: CAII-A647 binding fluorescence, higher = more signal.
A short description of assay [5]: COS7 lysate on small-molecule microarray, probe aHis, 635 nm (AID 1123).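 Note: z-score combines 667nm fluorescence intensity with signal-to-noise per printed compound spot.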 The note with it: COS7 cell lysate, fluorescence, higher = more signal.
Assay [6] can be described thus: probe aLAP1 signal on lysate-treated microarray – cell lysate, small-molecule microarray, COS7 lysate, primary screen (AID 1124).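 Note: lysate comes from COS7 cells expressing LAP1 and is applied at 0.3 µg/mL; score merges spot fluorescence near 667 nm with signal-to-noise over triplicate slides.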 The note with it: probe aLAP1, fluorescence, higher = more signal.
The test system of another assay is Sam68 (KHDRBS1). Description: compounds binding KHDRBS1 protein – biochemical, small-molecule microarray, 635 nm fluorescence, primary screen (AID 1125).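 Note: score merges 667 nm channel intensity with signal to noise over triplicate slides.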 The note with it: higher = more signal.
The test system of assay [7] is Chordin-like protein 2 (CHRDL2). In words: compounds binding chordin-like 2 – biochemical, small-molecule microarray, 635 nm fluorescence, primary screen (AID 1126).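 Note: printed compound slides probed with Chrdl2 protein at 4 µg/mL for 1 h at 4 C; score merges 667 nm emission intensity with signal to noise over three replicate slides.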 To be noted: fluorescence 635 nm, higher = more signal.
For assay [8], the target named is Concanavalin-A (Canavalia ensiformis) (UniProt P02866). In words: compounds binding concanavalin A lectin – biochemical, small-molecule microarray, Alexa647 label, 635 nm, artefact control for SMM control protein annotation, primary screen (AID 1127).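 Note: z combines 667 nm emission intensity with signal-to-noise across three replicate slides.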 To be noted: ConA-A647 binding fluorescence, higher = more signal.
Assay [9] in a line: compounds binding Alexa647 anti-His antibody – biochemical, small-molecule microarray, 635 nm fluorescence, artefact control for SMM control protein annotation, primary screen (AID 1128).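 Note: score merges feature fluorescence with signal-to-noise for each printed compound spot.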 To be noted: higher = more signal.
The subject of assay [10] is Human papillomavirus type 1a E7 protein (residues 1-88). Description: HPV1a E7 small-molecule binders, primary screen, biochemical, small-molecule microarray, residues 1-88, 635 nm (AID 1129). The note with it: small-molecule microarray binding, fluorescence 635 nm; higher = more signal.
Assay [11] has as its target Focal adhesion kinase 1 (Homo sapiens) (UniProt Q05397). Description: PTK2 protein binding on printed compound slides – biochemical, small-molecule microarray, 635/667 nm fluorescence, BSA, DTT, primary screen (AID 1130).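 Note: composite of spot emission at 667 nm and signal to noise over triplicate slides.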 To be noted: 635 nm fluorescence, higher = more signal.
Assay [12] relates to Fibrinogen (Alexa647-labelled). In words: Alexa647-fibrinogen binding to printed small molecules – biochemical, small-molecule microarray, 635/667 nm fluorescence, artefact control for SMM control-protein annotation, profiling panel (AID 1131).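 Note: z-score merges 667 nm fluorescence with per-spot signal-to-noise over triplicate slides.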 To be noted: fibrinogen-A647 binding fluorescence, higher = more signal.
Assay [13] has as its target Follistatin (Homo sapiens) (UniProt P19883). Description: FST protein binding to printed compounds – biochemical, small-molecule microarray, 635/667 nm fluorescence, primary screen (AID 1132). The note with it: 635 nm fluorescence, higher = more signal.
Assay [14] deals with Fibroblast growth factor 2 (Homo sapiens) (UniProt P09038). In words: basic fibroblast growth factor binding to printed compounds – biochemical, small-molecule microarray, 635/667 nm fluorescence, primary screen (AID 1133). To be noted: FGF2, fluorescence 635/667, higher = more signal.
The nature of assay [15]: JC-1 mitochondrial potential readout, lung cancer cells – cell-based, A549, JC-1 fluorescence, basal, 24 h, 100 nL, profiling panel (AID 1138).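 Note: A549 lung adenocarcinoma cells under basal conditions with no added stimulus; test concentration not given here.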 The note with it: higher = more signal.
In a further assay the test system is Lefty1. Description: Lefty1 protein binding to printed compounds – biochemical, small-molecule microarray, 635/667 nm fluorescence, primary screen (AID 1139). To be noted: fluorescence 635/667, higher = more signal.
Assay [16] concerns wheat germ agglutinin (Triticum aestivum), Alexa647-labelled. Description: Alexa647-WGA lectin binding to printed small molecules – biochemical, small-molecule microarray, 635/667 nm fluorescence, artefact control for SMM control-protein annotation, profiling panel (AID 1140).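 Note: score merges 667 nm feature emission with signal to noise over triplicate slides.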 The note with it: WGA-A647 binding, 635 nm fluorescence, higher = more signal.
The target in assay [17] is Luciferin 4-monooxygenase (Photinus pyralis) (UniProt P08659). In words: inhibition of purified Photinus pyralis luciferase – biochemical, luminescence, purified enzyme, 2006 set, primary screen (AID 1141).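 Note: cell-free assay with purified firefly luciferase at 100 ng per well in PBS; test concentration not given here.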 To be noted: purified firefly luciferase, SteadyGlo luminescence, 30 min; higher = more signal, called active from +8 up or from −8 down.
Chain of Luciferin 4-monooxygenase (Photinus pyralis) (P08659 whole entry, looked up): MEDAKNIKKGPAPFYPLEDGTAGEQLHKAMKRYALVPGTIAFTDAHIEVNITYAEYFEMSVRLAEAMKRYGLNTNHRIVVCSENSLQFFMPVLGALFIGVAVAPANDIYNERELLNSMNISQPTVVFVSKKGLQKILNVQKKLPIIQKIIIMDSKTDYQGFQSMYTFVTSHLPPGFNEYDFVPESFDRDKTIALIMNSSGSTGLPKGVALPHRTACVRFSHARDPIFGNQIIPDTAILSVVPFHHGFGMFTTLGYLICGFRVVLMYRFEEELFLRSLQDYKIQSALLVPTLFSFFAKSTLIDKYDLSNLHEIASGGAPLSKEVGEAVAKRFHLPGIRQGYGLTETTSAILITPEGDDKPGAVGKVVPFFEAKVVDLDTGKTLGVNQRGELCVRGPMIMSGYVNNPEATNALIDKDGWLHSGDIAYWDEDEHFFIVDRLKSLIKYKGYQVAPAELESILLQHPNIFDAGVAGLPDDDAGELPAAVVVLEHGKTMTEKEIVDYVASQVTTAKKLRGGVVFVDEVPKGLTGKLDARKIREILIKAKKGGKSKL

Chain of Focal adhesion kinase 1 (Homo sapiens) (Q05397 whole entry, looked up): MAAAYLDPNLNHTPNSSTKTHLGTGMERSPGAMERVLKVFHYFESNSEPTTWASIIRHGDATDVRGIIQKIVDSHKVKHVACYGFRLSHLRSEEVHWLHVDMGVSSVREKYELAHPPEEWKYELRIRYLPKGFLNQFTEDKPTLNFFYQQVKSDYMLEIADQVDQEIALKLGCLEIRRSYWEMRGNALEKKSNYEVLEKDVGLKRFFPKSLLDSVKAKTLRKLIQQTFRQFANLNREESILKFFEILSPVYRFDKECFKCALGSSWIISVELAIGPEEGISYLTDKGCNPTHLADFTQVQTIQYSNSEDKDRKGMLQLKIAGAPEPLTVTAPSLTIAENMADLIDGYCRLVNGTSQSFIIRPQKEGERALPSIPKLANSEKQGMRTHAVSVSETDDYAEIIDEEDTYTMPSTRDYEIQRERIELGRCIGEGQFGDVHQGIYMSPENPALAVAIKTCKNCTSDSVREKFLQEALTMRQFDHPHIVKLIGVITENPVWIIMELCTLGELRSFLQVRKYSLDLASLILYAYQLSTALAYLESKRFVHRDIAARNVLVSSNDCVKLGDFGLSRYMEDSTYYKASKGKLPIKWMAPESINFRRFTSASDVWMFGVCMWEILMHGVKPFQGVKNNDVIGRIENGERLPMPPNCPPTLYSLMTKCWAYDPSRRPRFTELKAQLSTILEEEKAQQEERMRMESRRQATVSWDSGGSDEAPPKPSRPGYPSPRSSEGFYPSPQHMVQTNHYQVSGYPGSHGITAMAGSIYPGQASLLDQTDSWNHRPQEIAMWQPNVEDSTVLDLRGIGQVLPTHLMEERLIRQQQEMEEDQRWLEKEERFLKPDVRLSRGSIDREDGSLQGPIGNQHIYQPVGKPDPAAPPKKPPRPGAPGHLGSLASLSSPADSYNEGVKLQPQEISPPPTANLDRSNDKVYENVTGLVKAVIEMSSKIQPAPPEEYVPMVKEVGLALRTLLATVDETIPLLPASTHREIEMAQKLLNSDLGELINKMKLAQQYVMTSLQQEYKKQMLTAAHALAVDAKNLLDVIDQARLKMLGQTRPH
Chain of Follistatin (Homo sapiens) (P19883 whole entry, looked up): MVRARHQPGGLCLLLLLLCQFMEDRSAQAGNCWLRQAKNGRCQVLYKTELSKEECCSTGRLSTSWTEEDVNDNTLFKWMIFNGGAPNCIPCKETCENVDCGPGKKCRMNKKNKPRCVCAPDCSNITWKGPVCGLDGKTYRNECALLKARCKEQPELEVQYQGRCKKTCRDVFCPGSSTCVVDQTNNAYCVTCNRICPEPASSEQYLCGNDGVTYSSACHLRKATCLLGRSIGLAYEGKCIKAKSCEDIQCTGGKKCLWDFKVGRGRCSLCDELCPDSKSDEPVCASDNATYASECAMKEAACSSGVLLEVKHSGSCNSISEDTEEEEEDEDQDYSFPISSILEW
Chain of Fibroblast growth factor 2 (Homo sapiens) (P09038 whole entry, looked up): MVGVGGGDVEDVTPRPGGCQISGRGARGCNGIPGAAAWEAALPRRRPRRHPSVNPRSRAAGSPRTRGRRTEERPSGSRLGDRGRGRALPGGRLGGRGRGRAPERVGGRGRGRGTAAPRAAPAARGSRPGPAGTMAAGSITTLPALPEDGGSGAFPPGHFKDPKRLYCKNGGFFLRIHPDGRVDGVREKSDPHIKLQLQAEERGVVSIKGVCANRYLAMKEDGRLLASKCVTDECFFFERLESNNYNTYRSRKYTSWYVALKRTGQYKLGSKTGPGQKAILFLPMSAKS
Chain of Concanavalin-A (Canavalia ensiformis) (P02866 whole entry, looked up): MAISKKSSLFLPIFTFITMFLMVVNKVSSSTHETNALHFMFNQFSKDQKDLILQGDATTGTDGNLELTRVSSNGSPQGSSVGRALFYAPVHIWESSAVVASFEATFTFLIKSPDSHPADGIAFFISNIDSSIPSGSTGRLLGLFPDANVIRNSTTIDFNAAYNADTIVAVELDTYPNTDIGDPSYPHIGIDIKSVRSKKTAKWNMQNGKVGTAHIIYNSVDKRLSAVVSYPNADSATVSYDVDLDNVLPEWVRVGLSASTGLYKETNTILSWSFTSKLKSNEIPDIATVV
Chain of Albumin (Bos taurus) (P02769 whole entry, looked up): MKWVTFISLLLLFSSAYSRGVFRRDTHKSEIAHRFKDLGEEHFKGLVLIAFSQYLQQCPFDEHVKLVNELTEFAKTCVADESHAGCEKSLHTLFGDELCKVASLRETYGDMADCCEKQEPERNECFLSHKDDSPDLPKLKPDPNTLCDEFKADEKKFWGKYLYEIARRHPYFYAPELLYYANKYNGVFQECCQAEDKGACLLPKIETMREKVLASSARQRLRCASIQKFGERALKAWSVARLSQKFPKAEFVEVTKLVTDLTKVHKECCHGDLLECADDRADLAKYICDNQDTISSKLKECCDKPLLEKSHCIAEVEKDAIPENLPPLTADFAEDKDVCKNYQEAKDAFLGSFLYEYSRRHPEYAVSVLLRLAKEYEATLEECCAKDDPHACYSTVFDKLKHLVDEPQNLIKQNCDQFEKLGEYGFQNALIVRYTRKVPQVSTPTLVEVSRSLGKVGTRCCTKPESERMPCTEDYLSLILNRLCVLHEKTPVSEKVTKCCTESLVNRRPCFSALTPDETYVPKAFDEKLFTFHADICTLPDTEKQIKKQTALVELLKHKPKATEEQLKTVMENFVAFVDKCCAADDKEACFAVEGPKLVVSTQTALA

In the case of `COCCCN1C(=O)[C@@]2(c3ccc([N+](=O)[O-])cc3)CC(=O)N(CC34CC5CC(CC(C5)C3)C4)[C@@H]2c2ccc(CO)cc21`, the composite z-score was -0.0098 in the assay with Albumin (Bos taurus); -0.101 in assay [2]; -0.0666 in assay [3]; 0.48 in [4]; 0.373 in assay [5]; 0.991 in assay [6]. Moreover, the composite z-score in the assay with Sam68 (KHDRBS1) was 0.229; in assay [7], -0.0444; in assay [8], 0.728; in [9], -0.0041; in [10], -0.217; in assay [11], -0.102. In addition, the composite z-score in [12] was -0.753; in assay [13], 1; in assay [14], 0.232; with Lefty1, 0.739; in assay [16], 0.115. The composite Z-score in assay [1] is 0.208 (inactive). Further, the z-score in assay [15] was 0.961; in assay [17], -0.844 (inactive).

For `CCOC(=O)C[C@H]1[C@H](OC(=O)Cc2ccc3c(c2)OCO3)[C@@H](NC(=O)c2ccc3ccccc3n2)c2cc(OCCCO)ccc2N1C(=O)Cc1ccc(OC)cc1`, the composite z-score with Albumin (Bos taurus) is 0.635; in assay [2], 0.169; in [3], -0.0286; in assay [4], 0.276; in assay [5] it was 0.654; in assay [6] it was 0.0887. Moreover, the composite z-score with Sam68 (KHDRBS1) is 0.91; in assay [7], -0.17; in [8], 0.774; in assay [9] it was 0.337; in [10], 0.672; in assay [11], -0.307. The composite z-score in assay [12] was 0.557; in assay [13] it was 0.72; in [14] it was 0.394; in the assay with Lefty1, 0.577; in [16], 0.391. Also, the composite Z-score in assay [1] is 0.378 (inactive). In addition, the z-score in assay [15] was 1.26; in assay [17], -0.628 (inactive).

With `NC(=O)N1C(=O)C2C(C1=O)C1C=C(CCCO)C2C(C2CC2)N1Cc1sc2ccccc2c1Cl` (stereo not given), the composite z-score was 0.758 in the assay with Albumin (Bos taurus); -0.0362 in assay [2]; -0.15 in [3]; 0.616 in [4]; 1.19 in [5]; 0.979 in assay [6]. Moreover, the composite z-score in the assay on Sam68 (KHDRBS1) is 1.15; in [7], -0.0285; in assay [8], 1.11; in assay [9], 2.4; in [10] it was 0.802; in assay [11], 0.284. The composite z-score in assay [12] was determined as 0.795; in [13] it was 0.539; in assay [14] it was 0.983; in the assay on Lefty1, 0.587; in [16], 0.661. In addition, the composite Z-score in assay [1] is 0.121 (inactive). The z-score in assay [15] was 0.898; in assay [17] it was -2.2 (inactive).

As to `COC(=O)C(CC#Cc1ccc2c(c1)[C@]1(C(=O)N2)[C@H](c2ccccc2OCCO)N2[C@H](c3ccccc3)[C@H](c3ccccc3)OC(=O)[C@H]2[C@@H]1C(=O)N1CCc2cc(OC)c(OC)cc2C1)C(=O)OC`, the composite z-score with Albumin (Bos taurus) is 0.185; in assay [2], 0.172; in assay [3], -0.14; in [4], 0.661; in [5], 1.19; in assay [6], 0.653. The composite z-score was determined as 1.29 in the assay on Sam68 (KHDRBS1); 0.618 in assay [7]; 0.914 in assay [8]; 1.3 in [9]; 1.21 in [10]; 0.317 in assay [11]. The composite z-score in [12] worked out at 0.601; in assay [13] it was 1.32; in assay [14] it was 0.667; in the assay on Lefty1, 0.896; in [16] it was 0.28. Moreover, the composite Z-score in [1] is 0.0296 (inactive). In addition, the z-score in assay [15] is -0.668; in assay [17], -0.242 (inactive).

On to `N#Cc1ccc(C(O)C2C=CC3C(=O)NC(=O)C3N2Nc2ccc(Cl)cc2Cl)cc1` (stereo not given), for which the composite z-score came to 0.956 with Albumin (Bos taurus); 0.112 in [2]; 0.132 in assay [3]; 0.651 in assay [4]; 2.94 in assay [5]; 1.48 in assay [6]. Further, the composite z-score was -0.0258 in the assay with Sam68 (KHDRBS1); -0.581 in assay [7]; 0.489 in [8]; 0.299 in [9]; 0.534 in assay [10]; 0.352 in assay [11]. Besides, the composite z-score in assay [12] is 0.732; in assay [13] it was -0.0644; in [14] it was -0.164; in the assay with Lefty1 it was -0.781; in assay [16], 1.08. In addition, in assay [1], the composite Z-score is 0.868 (inactive). Besides, the z-score is 1.28 in assay [15] and 0.293 (inactive) in assay [17].
